The whole screen tested about 360,000 compounds, of which about 3,800 (1.1%) were called active.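 How the source made its calls: active means compounds causing at least 50% loss of cell viability in the single-dose screen, relative to plate controls; inactive means the rest.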 Shown is part of a subset that was picked to be rich in actives.

The experiment is described as follows: TRAIL-exposed caspase-8 expressing cell killing – NB7+C8 cells, ATPlite luminescence, TRAIL sensitizer project, primary screen (AID 624354). The following applies: at 10 µM, hits give high values. In general terms: In ATP-based viability assays light output follows the ATP content of the culture.
On to `COc1ccc(-n2nnnc2SCC(=O)c2ccc(OC)c(OC)c2)cc1`, for which the inhibition (viability loss, TRAIL sensitization) is -16.3% (inactive).
In the case of `CCOc1cc(N2CCOCC2)c(OCC)cc1NC(=O)COc1cccc2cccnc12`, the inhibition (viability loss, TRAIL sensitization) is 53.6% (active).
As for `COc1ccc(CCNC(=O)CSc2nc(-c3ccc(OC)c(OC)c3)ccc2C#N)cc1`, the figure is 28% (inactive).
Take `CCOC(=O)c1[nH]c(C)c(C(=O)OCC(=O)N2c3ccccc3CC2C)c1C` (configuration not stated): the inhibition (viability loss, TRAIL sensitization) was 6.75% (inactive).
As for `Cc1ccccc1CN1C(=O)CSCC1(C)C(=O)Nc1c(C)cccc1C` (configuration not stated), the figure is -13% (inactive); as for `O=c1[nH]c(CCl)nc2cc(-c3ccc(Cl)cc3)sc12`, 94.8% (active); as for `CC(C)CNC(=S)NC(=O)c1ccc(Cl)cc1`, -9.78% (inactive).
As for `O=C(NNC(=O)c1cc(S(=O)(=O)N2CCCCC2)ccc1Cl)c1ccccc1O`, the figure is 14% (inactive); as for `O=C(NNS(=O)(=O)c1ccccc1)c1cnn(-c2ccc(Cl)cc2)c1C(F)(F)F`, 18.4% (inactive).
In the case of `CCOc1ccc(-c2cc(C(=O)N/N=C/c3ccc(O)cc3)c3ccccc3n2)cc1`, the inhibition (viability loss, TRAIL sensitization) is 72.3% (active).
Turning to `COc1ccc(C(=O)/C=C/Nc2ccccn2)cc1`, the inhibition (viability loss, TRAIL sensitization) was 73.3% (active).
As for `CC(=O)Nc1ccc(C(=O)/C=C/c2ccc[nH]2)cc1`, the figure is 1.89% (inactive); as for `CC(=O)[C@@]12O[C@@H]1C[C@H]1[C@@H]3CC[C@H]4C[C@@H](O)CC[C@]4(C)[C@H]3CC[C@@]12C`, 0.527% (inactive); as for `CNc1nc(SC)nc(N(C#N)CC(=O)OC)n1`, -0.928% (inactive).
As for `CCOC(=O)C1CCCN(C(=O)c2sc3nc(C)nc(N4CCOCC4)c3c2C)C1` (configuration not stated), the figure is 15.8% (inactive); as for `c1c2c(cc3sc(N4CCCCC4)nc13)OCCO2`, 76.5% (active); as for `Cc1c(C2=CCN(S(=O)(=O)c3ccc(Cl)cc3)CC2)c2ccccc2n1C`, 9.41% (inactive).
On to `COc1ccc(CNC(=O)COC(=O)c2sccc2C)cc1OC`, for which the inhibition (viability loss, TRAIL sensitization) is -16.5% (inactive).
As for `Oc1ccc(/C=N/Nc2nc(-c3ccccc3F)nc3ccccc23)c(O)c1`, the figure is 60.2% (active); as for `CCC(CC)c1nnc(NC(=O)C2CCN(C(=O)c3ccco3)CC2)s1`, -18.9% (inactive); as for `COC(=O)[C@@]1(Sc2ccc(C)cc2)CC(=O)N(c2cccc(SC)c2)[C@@H]1c1ccccc1`, 24.6% (inactive).
Take `O=C(CN1C(=O)c2ccccc2S1(=O)=O)N1CCc2ccccc21`: the inhibition (viability loss, TRAIL sensitization) is 61.8% (active).
The result for `CCOC(=O)/C(=C\c1ccc([N+](=O)[O-])cc1)C(=O)c1cc(C(C)=O)c(Nc2ccccc2)s1` reads 85.2% (active).
The result for `C[C@H](NC(=O)C1CC(=O)N(c2ccc3c(c2)OCCO3)C1)C(=O)N1CCC(C(=O)O)CC1` (some centres not stated) reads -9.83% (inactive); that for `COCCNC(=O)c1ccccc1-c1nc(-c2ccccc2Cl)no1`, 4.78% (inactive); that for `CN(Cc1ccccc1)S(=O)(=O)c1nnc(NC(=O)c2ccccc2F)s1`, -10.5% (inactive).
Take `CC(=O)C[C@H](O)CC(=O)[C@@H]1OC(=O)[C@@H](C)C/C=C\Cc2ccccc21`: the inhibition (viability loss, TRAIL sensitization) is -3.79% (inactive).
As for `CCCCN1CC(N2CCN(Cc3cccc(C)c3)CC2)CS1(=O)=O` (configuration not stated), the inhibition (viability loss, TRAIL sensitization) is 4.54% (inactive).
On to `O=C(CN1C(=O)c2cccnc2Oc2ccc(Cl)cc21)Nc1ccc(F)cc1`, for which the inhibition (viability loss, TRAIL sensitization) is 4.45% (inactive).
With `CN(Cc1ccccc1)C(=O)COC(=O)/C=C/c1ccc2c(c1)OCO2`, the inhibition (viability loss, TRAIL sensitization) is -10.8% (inactive).
As to `NC(=O)COc1ccc(NC(=O)c2ccccc2-c2ccccc2)cc1`, the inhibition (viability loss, TRAIL sensitization) was -7.08% (inactive).
For `COc1cccc(-c2cc3nc(NCCOc4ccccc4Cl)n(C)c(=O)c3s2)c1`, the inhibition (viability loss, TRAIL sensitization) was -1.03% (inactive).
Consider `CCCCc1c(-c2ccc(Cl)cc2)ncn1CCc1ccccc1OC`, for which the inhibition (viability loss, TRAIL sensitization) was 31.8% (inactive).
As for `O=C(Nc1cccc(F)c1)N1C2CCC1CC(O)(c1cccnc1)C2` (configuration not stated), the figure is -0.997% (inactive).
In the case of `COc1ccc(C(C(=O)NC2CCCCC2)N(C(=O)c2snc(C(N)=O)c2N)c2ccccc2OC)cc1` (configuration not stated), the inhibition (viability loss, TRAIL sensitization) is 1.04% (inactive).
As for `CC(C)OC(=O)c1ccc(NCc2cc(O)ccc2O)cc1Cl`, the figure is 78.8% (active); as for `Cc1cc(O)ccc1NC1=CC(=O)CC(C)(C)C1`, 1.23% (inactive).
The result for `COc1ccc(C(=O)NC(C)c2nccs2)cc1OC1CCN(C(C)C)CC1` (configuration not stated) reads -24.4% (inactive).
In the case of `COc1ccc(C=C(C#N)C#N)c(CSc2ccccn2)c1`, the inhibition (viability loss, TRAIL sensitization) was 1.8% (inactive).
Regarding `Cc1ccc(NC(=O)c2oc3ccccc3c2C)c([N+](=O)[O-])c1`, the inhibition (viability loss, TRAIL sensitization) is 3.18% (inactive).
As for `COc1cc(OC)cc(-c2cc3ccc(F)cc3cn2)c1`, the figure is 60% (active); as for `Cc1sc2ncnc(N3CCC(C(=O)Nc4ccc(F)cc4Cl)CC3)c2c1C`, 13.1% (inactive); as for `COc1ccc(/C=C/CN2CCN(Cc3ccc(C)cc3)C(CCO)C2)cc1` (configuration not stated), -0.778% (inactive).
With `O=C(c1cccs1)N1C[C@H](n2cc(C3CC3)nn2)[C@@H](O)C[C@@H]1c1ccccc1`, the inhibition (viability loss, TRAIL sensitization) was -1.93% (inactive).
As for `Cc1ccc(C(C)C)c(OCCSc2nc3ccccc3n2CC(=O)O)c1`, the inhibition (viability loss, TRAIL sensitization) was -6.21% (inactive).
As for `Cc1cc(Cl)c(S(=O)(=O)Nc2ccc3c(c2)OCCO3)cc1OCC(N)=O`, the inhibition (viability loss, TRAIL sensitization) was 1.34% (inactive).
The result for `CC1CCCC(NC(=O)c2cc(-c3ccncc3)nc3ccccc23)C1C` (configuration not stated) reads 11.9% (inactive).
